PubChem BioAssay AID1851 (National Center for Advancing Translational Sciences (NCATS), 2009)
Where “and” joins values, the source holds several entries; their conditions need not be identical. Equal values may be shown once. Hit rate of the full screen: of about 16,000 compounds, about 5,100 (32%) were called active. Inconclusive results (about 25%) are left out. Calls follow the shape of the dose curve; as a rule, active = well fitted curve in the direction sought with a large enough effect; inconclusive = small, poorly fitted or top-dose-only effect, or effect the other way; inactive = no such curve, though single readings can be large or run the other way. Some of the results follow.

Molecular target: Cytochrome P450 3A4 (Homo sapiens) (UniProt P08684)
Sequence (P08684 whole entry, looked up): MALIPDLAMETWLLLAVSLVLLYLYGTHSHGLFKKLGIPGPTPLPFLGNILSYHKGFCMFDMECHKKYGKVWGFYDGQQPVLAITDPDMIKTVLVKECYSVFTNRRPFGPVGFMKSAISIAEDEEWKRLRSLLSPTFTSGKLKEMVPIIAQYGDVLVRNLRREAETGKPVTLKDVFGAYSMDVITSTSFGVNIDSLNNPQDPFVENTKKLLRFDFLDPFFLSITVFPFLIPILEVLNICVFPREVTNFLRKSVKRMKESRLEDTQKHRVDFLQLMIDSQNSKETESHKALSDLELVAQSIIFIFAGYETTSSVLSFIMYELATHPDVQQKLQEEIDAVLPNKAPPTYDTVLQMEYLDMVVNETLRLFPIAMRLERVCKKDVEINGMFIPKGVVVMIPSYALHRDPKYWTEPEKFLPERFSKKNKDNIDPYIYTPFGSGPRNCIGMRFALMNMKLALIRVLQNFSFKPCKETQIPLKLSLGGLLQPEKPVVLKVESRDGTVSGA
Experiment: Cytochrome panel assay with activity outcomes
Details: recombinant CYP, pro-luciferin dealkylation, luminescence, p450-cyp3a4; series mostly up to 57.1 µM
% is scaled to controls: 0 for no effect and ±100 for the full control effect.

AC50, inactive:
CCCc1ncc(C[n+]2ccccc2C)c(N)n1
CN1CCN2c3ncccc3Cc3ccccc3C2C1 (stereo not drawn)
CCN1CCN(C(=O)N[C@H](C(=O)N[C@@H]2C(=O)N3[C@@H]2SC(C)(C)[C@@H]3C(=O)O)c2ccccc2)C(=O)C1=O
Cc1c(NC(=O)Cn2ccc([N+](=O)[O-])n2)c(=O)n(-c2ccccc2)n1C
CC1(C)CC(=O)c2cn3ncnc3nc2C1
c1ccc(-c2noc(-c3ccc4ccccc4c3)n2)cc1
O=C(O)CCCCCNC(=O)c1ccccc1Br
FC(F)(F)c1cc(CN2CC3(CCNCC3)C2)cc(C(F)(F)F)c1
O=C(Nc1ccccc1)N1CCC2(CC1)CCN(C(=O)c1csnn1)CC2
CCOC(=O)c1ccccc1NC(=O)CSc1cccc[n+]1[O-]
COCCn1c(=O)c(C)nc2cnc(N(C)C)nc21
Nc1nc2c(nc(Br)n2[C@@H]2O[C@H]3COP(=O)(O)O[C@H]3[C@@H]2O)c(=O)[nH]1
Oc1ccc(OCc2ccccc2)cc1
COC(=O)c1ccc(C#CC(NP(=O)(c2ccccc2)c2ccccc2)c2ccccc2)cc1 (stereo not drawn)
COc1ccc(NC(=O)N2CC3(CCN(C(=O)c4cnccn4)CC3)C2)cc1
CN(CC(=O)O/N=C(\N)c1ccccn1)S(=O)(=O)c1ccccc1
CN(C)CCO[C@](C)(c1ccccc1)c1ccccn1
CCSc1nc2nc(C)cc(C)n2n1
CCn1ccc(C(=O)Oc2ccc(Cl)cc2)n1
COc1cc(C(=O)Oc2ccccc2/C=N/NC(=O)c2ccc(C)cc2)cc(OC)c1OC
CN1Cc2c(C(=O)OC(C)(C)C)ncn2-c2ccsc2C1=O
O=C(O)COc1ccc(-c2nccc(-c3cccs3)n2)cc1
CC(C)(C)NS(=O)(=O)c1ccc(NC(=O)c2cc(-c3ccccc3)nc3ccccc23)cc1
COC(=O)Nc1ccc2[nH]cc(CCNC(C)=O)c2c1
C[C@@H](CN1c2ccccc2Sc2ccccc21)N(C)C
c1nc(NC2CCNCC2)c2cc(-c3ccoc3)ccc2n1
Fc1ccc(-c2cnc(-c3cccs3)o2)cc1
COCCCNC(=O)Cn1nc(-c2ccccc2OC)ccc1=O
CO/N=C(\C(=O)N[C@@H]1C(=O)N2C(C(=O)O)=C(COC(N)=O)CS[C@@H]12)c1ccco1
C=C(CC)C(=O)c1ccc(OCC(=O)O)c(Cl)c1Cl
CCNc1ncc2nc(-c3ccc(F)cc3)c(=O)n(C[C@H]3CCCO3)c2n1
O=C(c1ccccc1)c1ccc2n1CC[C@H]2C(=O)O

AC50, active:
CCn1c2ccccc2c2cc(NC(=O)CSc3nnc(-c4ccc(OC)c(OC)c4)n3N)ccc21 1 µM
FC(F)(F)c1ccccc1-c1nc(Nc2ccncc2)c2ccccc2n1 0.631 µM
COC(=O)c1c(NC(C)=O)sc(Cc2ccccc2)c1C 14.1 µM
COc1ccc(-c2cnnc(CCCn3ccnc3-c3ccccc3)n2)cc1 6.31 µM
CC12COC3(C(=O)Nc4nccs4)CC1CCC32C (stereo not drawn) 14.1 µM
Cn1c(=O)[nH]c(=O)c2c1nc(CN(Cc1ccccc1)Cc1ccccc1)n2CCN1CCOCC1 4.47 µM
O=C(c1ccccc1)c1nc2ccccc2n(CCCn2c(=O)c(C(=O)c3ccccc3)nc3ccccc32)c1=O 1.41 µM
COc1ccccc1CCn1c(=O)c(CCc2ccccc2)nc2cncnc21 3.16 µM
Cc1c(Br)c([N+](=O)[O-])nn1C(C)C(=O)Nc1nccs1 (stereo not drawn) 20 µM
COc1ccc(NC(=S)N2CCN(C/C=C/c3ccccc3)CC2)cc1OC 17.8 µM
COc1cccc(NC(=O)c2cc(-c3cccnc3)nc3c(Cl)cccc23)c1 2.24 µM
CN1CCN(c2ncc3nc(-c4cc(F)cc(F)c4)c(=O)n(CCc4ccccc4)c3n2)CC1 25.1 µM
Cc1cccc(N(C)S(=O)(=O)c2ccc3[nH]c(=O)c(=O)[nH]c3c2)c1 14.1 µM
Cc1cccc(CNc2cc(-c3ccoc3)ncn2)c1 7.94 µM
Cc1cccc(NC(=O)C23CCC(C)(C2Br)C3(C)C)c1 (stereo not drawn) 12.6 µM
Cc1ccccc1-c1nc(Nc2ccncc2)c2ccccc2n1 6.31 µM
Cc1ccc(N(C(=O)c2csnn2)C(C(=O)NC(C)(C)C)c2cccs2)cc1 (stereo not drawn) 7.08 µM
COc1ccc(CCN(C(=O)C(F)(F)F)C(C(=O)NC2CCCC2)c2cccs2)cc1 (stereo not drawn) 3.55 µM
COc1ccc(CCNc2nc(-c3cccnc3)cs2)cc1OC 3.16 µM
COc1ccc(NC(=O)N(C2CCCCC2)C(C)c2cccnc2)c(OC)c1 (stereo not drawn) 10 µM
O=C1C2Sc3[nH]c(=O)sc3C(c3ccccc3)C2C(=O)N1c1ccccc1 (stereo not drawn) 7.94 µM
C=CCSc1nnc(-c2cc3c(C(F)(F)F)nn(C)c3s2)n1C 8.91 µM
COC(=O)[C@@]1(Cc2ccc(F)cc2)[C@H]2c3cc(C(=O)N4CCCC4)n(Cc4ccccn4)c3C[C@H]2CN1C(=O)c1ccccc1 1 µM
Cc1cc([N+](=O)[O-])ccc1-c1ccc(C2Nc3ccccc3C(=O)N2O)o1 (stereo not drawn) 7.08 µM
Cn1c(=O)cc(OCCCC(=O)Nc2cccnc2)c2ccccc21 6.31 µM
COc1ccc(CNc2ncncc2-c2ccccc2C)c(OC)c1 0.398 µM
COc1ccc(CNC(=O)C2CC(c3cccc([N+](=O)[O-])c3)=NO2)cc1 (stereo not drawn) 6.31 µM
Cc1ccc(C)c(S(=O)(=O)NC(C)C(=O)Nc2ccc(-c3nc4ccccc4s3)cc2)c1 (stereo not drawn) 3.55 µM
COc1ccccc1C1=NOC(COC(=O)c2ccc3ccccc3n2)C1 (stereo not drawn) 17.8 µM
COc1ccc(N2CCN(Cc3nc4c(c(=O)[nH]c(=O)n4C)n3CCCc3ccccc3)CC2)cc1 2.24 µM

activity, negative = inhibition, inactive:
Nc1ccccc1Nc1ccccc1 -23.8% [at 11.4 µM]
C[C@H]1CN(CCO)CCN1c1ccccc1 14.2% [at 11.4 µM]
Cn1c(C[C@@H](O)c2nc3ccccc3n2C)nc2ccccc21 -14.4% [at 11.4 µM]
C/C(CC(=O)Nc1ccccn1)=N\NC(=O)C(=O)Nc1cccc(Cl)c1C 16.1% [at 2.29 µM]
COc1cccc2c1C(=N)c1c(O)c3c(c(O)c1C2=O)C[C@](O)(C(C)=O)C[C@@H]3O[C@H]1C[C@H](N)[C@@H](O)[C@H](C)O1 -16% [at 11.4 µM]
O=C(O)C1CC2(C1)CC(C(=O)O)C2 (stereo not drawn) 5.16% [at 11.4 µM]
CCCCC1CCC(c2nc(-c3ccccn3)no2)CC1 (stereo not drawn) 5.4% [at 2.29 µM]
C/C(=N\NC(N)=O)c1ccc(Cl)cc1 -0.483% [at 11.4 µM]
O=S(=O)(C[C@H](O)C(Cl)(Cl)Cl)NNc1ccccc1 -15.6% [at 11.4 µM]
O=S(=O)(c1ccc(Br)cc1)N1CCN(S(=O)(=O)c2ccc(Br)cc2)CC1 0.222% [at 11.4 µM]
CCCCCn1c(=O)c(C(=O)c2ccccc2)nc2ccccc21 -5.99% [at 2.29 µM]
CCOC(=O)N/N=C1/C[C@@H](O)[C@@H](O)[C@@H]2[C@@H]3C(=O)N(CC)C(=O)[C@H]3CC[C@@H]12 -14.4% [at 11.4 µM]
O=C1C[C@@H](O)[C@@H](O)[C@H]2[C@@H]3C(=O)N(Cc4ccccc4)C(=O)[C@@H]3CC[C@H]12 -12.1% [at 11.4 µM] and -10.8% [at 11.4 µM]
CCC[C@H]1C[C@H](C(=O)N[C@H]([C@@H]2O[C@H](SC)[C@@H](O)[C@H](O)[C@@H]2O)[C@H](C)O)N(C)C1 -11.4% [at 25.6 µM]
CCN1C(=O)[C@H]2[C@@H]3[C@H](O)[C@H](O)CC(=O)[C@H]3CC[C@H]2C1=O -13.1% [at 11.4 µM] and -13% [at 11.4 µM]
CCCOc1ccc(/C=C/C(=O)Nc2ccc([N+](=O)[O-])cc2C)cc1 2.56% [at 11.4 µM]
COc1ccc(OC)c(/C=N/NC(=O)c2csc3ccccc23)c1 3.57% [at 2.29 µM]
O=C(CC(=O)NN=C1CCCC1)NCCc1ccccc1 4.31% [at 2.29 µM]
O=C(NC(=S)Nc1cccc(Cl)c1N1CCCCC1)c1cccs1 -1.51% [at 2.29 µM]
C[C@@H](CSC(=N)N)C(N)=O -8.21% [at 11.4 µM]
C[C@@H]1NC(=O)C/C=C\[C@@H](C)[C@@H]2C=C[C@H](O)[C@@H](COC(=O)[C@H](C)NC(=O)C/C=C\[C@@H](C)[C@@H]3C=C[C@H](O)[C@@H](COC1=O)O3)O2 6.73% [at 11.4 µM]
